# Laboratory results: PubChem BioAssay
# The source made the active and inactive calls. Unless noted, how the calls were made is not given here.
# Assays:
# [1] = resazurin metabolic signal in HepG2 cells – cell-based, resazurin fluorescence, 24 h, PK04 Diversity Set, profiling panel (AID 1172); conditions: HepG2 viability, higher = more signal
# [2] = budding yeast growth changes without added modifier – OD600, strain BY4716, 24 h, basal condition, primary screen (AID 1173); conditions: S. cerevisiae BY4716 growth, OD600, 24 h; higher = more signal, called active from +8 up or from −8 down
# [3] = viability profiling in MM1S myeloma cells – cell-based, resazurin fluorescence, basal, 24 h, PK04 Diversity Set, profiling panel (AID 1174); conditions: higher = more signal, called active from +8 up or from −8 down;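 further: MM1S multiple myeloma cell line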
# [4] = molecular target: Dihydroorotate dehydrogenase (quinone), mitochondrial (Plasmodium falciparum (isolate 3D7)) (UniProt Q08210); experiment: inhibition of P. falciparum DHODH – biochemical, C-terminal His tag, absorbance 600 nm, primary screen (AID 1175); conditions: PfDHODH enzyme, DCIP absorbance 600 nm; higher = more signal, called active from +8 up or from −8 down;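 further: recombinant parasite enzyme with a five histidine tag at its C terminus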
# [5] = inhibition of PAO1 biofilm formation – strain PAO1, LB-PBS medium, absorbance 600 nm, primary screen (AID 1176); conditions: P. aeruginosa PAO1 growth/biofilm, A600, 12 h; higher = more signal
# [6] = growth modulation of vineyard yeast isolate – strain RM11-1a, OD600, basal, 24 h, primary screen (AID 1177);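 further: cultures grown under basal conditions with no added stressor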; conditions: S. cerevisiae RM11-1a growth, OD600, 24 h; higher = more signal, called active from +8 up or from −8 down
# [7] = growth of efflux-deficient E. coli DRC39 – strain DRC39, OD650, 24 h, E. coli filamentation inducers, primary screen (AID 1178);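 further: growth measured as culture turbidity by optical density at 650 nm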; conditions: E. coli DRC39 acrAB, higher = more signal, called active from +8 up or from −8 down
# [8] = growth of efflux-deficient E. coli DRC39 – strain DRC39, OD650, 48 h, E. coli filamentation inducers, primary screen (AID 1179);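 further: screen aims at cell division blockers that make cells filament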; conditions: E. coli DRC39 delta-acrAB growth, higher = more signal, called active from +8 up or from −8 down
# [9] = viability profiling in RPMI8226 myeloma cells – cell-based, resazurin fluorescence, basal, 24 h, PK04 Diversity Set, profiling panel (AID 1180); conditions: higher = more signal;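 further: RPMI8826 multiple myeloma cell line at 5000 cells per well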
# [10] = molecular target: E3 ubiquitin-protein ligase XIAP (Homo sapiens) (UniProt P98170); experiment: small molecules binding XIAP protein – biophysical, small-molecule microarray, fluorescence 635 nm, primary screen (AID 1181); conditions: higher = more signal;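 further: score merges 667 nm emission and signal to noise over triplicate slides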
# [11] = system: XIP peptide (Xip251-270) binding; experiment: XIP fragment 251-270 binding compounds – biochemical, small-molecule microarray, fluorescence 635/667 nm, 0.1 µg/mL protein, primary screen (AID 1182); conditions: fluorescent protein binding, 635 nm, higher = more signal, called active from +8 up or from −8 down
# XIP peptide (Xip251-270) = experiment: compounds binding XIP fragment 251-270 – biochemical, small-molecule microarray, fluorescence 635/667 nm, 0.5 µg/mL protein, primary screen (AID 1183); conditions: fluorescence 635 nm, higher = more signal
# [12] = blood-stage malaria parasite viability loss – strain 3D7, DAPI fluorescence, 100 nL, primary screen (AID 1184);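 further: parasites grown inside human red blood cells in medium with human serum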; conditions: P. falciparum 3D7 growth, 3 d, higher = more signal
# [13] = molecular target: Homeobox protein Hox-A13 (Mus musculus) (UniProt Q62424); experiment: disruptors of Hoxa13 oligonucleotide interaction – biochemical, fluorescence polarization, labeled oligonucleotide, primary screen (AID 1185); conditions: Hoxa13:DNA binding, 15 min, higher = more signal, called active from +8 up or from −8 down
# [14] = blockers of DNA damage checkpoint Chk1 activation – imaging, HeLa, hydroxyurea, phospho-Chk1 antibody, percent positive cells, primary screen (AID 1186); conditions: hydroxyurea-induced phospho-Chk1 immunofluorescence imaging, higher = more signal
# [15] = blockers of DNA damage checkpoint Chk1 activation – imaging, HeLa, hydroxyurea, phospho-Chk1 nuclear intensity, primary screen (AID 1187); conditions: hydroxyurea-induced phospho-Chk1 immunofluorescence imaging, higher = more signal
# Sequence of Homeobox protein Hox-A13 (Mus musculus) (Q62424 whole entry, looked up): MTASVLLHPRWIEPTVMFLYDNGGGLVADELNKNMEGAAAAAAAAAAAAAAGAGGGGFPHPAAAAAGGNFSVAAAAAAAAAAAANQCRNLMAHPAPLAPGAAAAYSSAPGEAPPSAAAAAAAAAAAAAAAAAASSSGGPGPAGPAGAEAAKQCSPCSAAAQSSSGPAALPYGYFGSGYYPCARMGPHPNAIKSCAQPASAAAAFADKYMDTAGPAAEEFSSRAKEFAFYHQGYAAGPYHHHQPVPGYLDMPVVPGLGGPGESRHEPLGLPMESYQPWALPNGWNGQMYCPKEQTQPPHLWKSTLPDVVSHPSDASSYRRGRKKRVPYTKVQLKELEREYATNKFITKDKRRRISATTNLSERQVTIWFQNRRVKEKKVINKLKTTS
# Sequence of Dihydroorotate dehydrogenase (quinone), mitochondrial (Plasmodium falciparum (isolate 3D7)) (Q08210 whole entry, looked up): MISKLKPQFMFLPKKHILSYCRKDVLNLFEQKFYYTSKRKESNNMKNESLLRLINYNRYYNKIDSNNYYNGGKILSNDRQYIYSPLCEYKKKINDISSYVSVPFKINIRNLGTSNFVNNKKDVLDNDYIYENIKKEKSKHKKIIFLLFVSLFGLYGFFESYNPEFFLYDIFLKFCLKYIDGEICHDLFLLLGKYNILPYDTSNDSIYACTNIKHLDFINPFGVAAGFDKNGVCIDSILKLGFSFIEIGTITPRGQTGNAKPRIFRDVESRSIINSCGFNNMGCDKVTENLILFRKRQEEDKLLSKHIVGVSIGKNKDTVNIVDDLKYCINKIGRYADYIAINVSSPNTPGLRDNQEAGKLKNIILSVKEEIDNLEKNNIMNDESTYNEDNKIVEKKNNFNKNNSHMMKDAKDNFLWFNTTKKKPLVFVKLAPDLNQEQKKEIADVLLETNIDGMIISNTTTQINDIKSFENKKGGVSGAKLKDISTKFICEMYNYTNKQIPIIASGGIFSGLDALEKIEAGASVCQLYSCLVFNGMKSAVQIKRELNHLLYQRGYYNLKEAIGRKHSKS
# Sequence of E3 ubiquitin-protein ligase XIAP (Homo sapiens) (P98170 whole entry, looked up, the tested form may be a part): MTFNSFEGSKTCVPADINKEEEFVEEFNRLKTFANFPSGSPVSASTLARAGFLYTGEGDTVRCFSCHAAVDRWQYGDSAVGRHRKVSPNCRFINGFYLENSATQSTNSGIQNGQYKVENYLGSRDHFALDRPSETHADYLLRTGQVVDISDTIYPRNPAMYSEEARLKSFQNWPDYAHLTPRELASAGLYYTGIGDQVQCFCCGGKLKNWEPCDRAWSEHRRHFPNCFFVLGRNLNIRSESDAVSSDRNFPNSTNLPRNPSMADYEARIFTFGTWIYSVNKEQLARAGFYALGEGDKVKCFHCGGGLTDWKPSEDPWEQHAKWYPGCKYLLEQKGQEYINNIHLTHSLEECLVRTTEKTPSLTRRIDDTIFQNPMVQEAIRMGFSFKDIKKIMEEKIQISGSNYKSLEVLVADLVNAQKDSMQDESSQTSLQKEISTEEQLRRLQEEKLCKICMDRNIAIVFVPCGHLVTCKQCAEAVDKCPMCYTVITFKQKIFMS
smiles,measurement,setting,value
COC(=O)[C@@]1(Cc2ccc(F)cc2)[C@H]2c3cc(C(=O)N4CCCC4)n(CCN4CNCC4=O)c3C[C@H]2CN1C(=O)c1ccccc1,z-score,[1],0.424
same,z-score,[2],1.39 (inactive)
same,z-score,[3],-0.758 (inactive)
same,composite z-score,[4],-0.421 (inactive)
same,z-score,[5],0.976 (inactive)
same,z-score,[6],0.76 (inactive)
same,z-score,[7],0.264 (inactive)
same,z-score,[8],-1.03 (inactive)
same,z-score,[9],-0.628
same,composite z-score,[10],0.253
same,composite z-score,[11],0.207 (inactive)
same,composite z-score,XIP peptide (Xip251-270),0.632
same,z-score,[12],-1.65
same,z-score,[13],-5.84 (inactive)
same,z-score,[14],0.191 (inactive)
same,z-score,[15],0.44 (inactive)
O=C1NC(=O)C2C1C=CC(C(O)c1c(F)cccc1Cl)N2Nc1ccc(Cl)cc1Cl (centres undefined),z-score,[1],-3.13
same,z-score,[2],-14.8 (active)
same,z-score,[3],-2.21 (inactive)
same,composite z-score,[4],0.0047 (inactive)
same,z-score,[5],1.44 (inactive)
same,z-score,[6],-1.12 (inactive)
same,z-score,[7],-0.854 (inactive)
same,z-score,[8],-1.44 (inactive)
same,z-score,[9],-2.2
same,composite z-score,[10],0.482
same,composite z-score,[11],0.831 (inactive)
same,composite z-score,XIP peptide (Xip251-270),0.709
same,z-score,[12],-0.0027
same,z-score,[13],-6.24 (inactive)
same,z-score,[14],1.05 (inactive)
same,z-score,[15],0.702 (inactive)
CCOC(=O)C[C@H]1[C@H](OC(=O)Cc2ccc3c(c2)OCO3)[C@@H](NC(=O)CC(C)C)c2cc(OCCCO)ccc2N1C(=O)Cc1ccc(OC)cc1,z-score,[1],-0.334
same,z-score,[2],-0.252 (inactive)
same,z-score,[3],-0.0151 (inactive)
same,composite z-score,[4],-1.26 (inactive)
same,z-score,[5],0.101 (inactive)
same,z-score,[6],-1.73 (inactive)
same,z-score,[7],0.287 (inactive)
same,z-score,[8],0.629 (inactive)
same,z-score,[9],0.2
same,composite z-score,[10],-0.0622
same,composite z-score,[11],-0.107 (inactive)
same,composite z-score,XIP peptide (Xip251-270),-0.311
same,z-score,[12],0.0373
same,z-score,[13],-3.35 (inactive)
same,z-score,[14],-0.839 (inactive)
same,z-score,[15],-0.401 (inactive)
Cc1ccc(S[C@]2(C(=O)NCCCN(C)C)CC(=O)N(C3CCCCC3)[C@@H]2c2ccc(CO)cc2)cc1,z-score,[1],-0.0347
same,z-score,[2],0.0406 (inactive)
same,z-score,[3],0.118 (inactive)
same,composite z-score,[4],0.193 (inactive)
same,z-score,[5],0.236 (inactive)
same,z-score,[6],1.21 (inactive)
same,z-score,[7],0.425 (inactive)
same,z-score,[8],0.509 (inactive)
same,z-score,[9],-0.0763
same,composite z-score,[10],-0.0374
same,composite z-score,[11],0.332 (inactive)
same,composite z-score,XIP peptide (Xip251-270),0.0388
same,z-score,[12],-1.54
same,z-score,[13],-1.9 (inactive)
same,z-score,[14],0.487 (inactive)
same,z-score,[15],0.866 (inactive)
CC1=C([C@H](O)CCc2ccccc2)[C@H](CO)[C@@H]2C(=O)N(C)C(=O)[C@@H]2C1,z-score,[1],-0.0457
same,z-score,[2],-2.32 (inactive)
same,z-score,[3],-0.382 (inactive)
same,composite z-score,[4],-1.2 (inactive)
same,z-score,[5],0.176 (inactive)
same,z-score,[6],0.291 (inactive)
same,z-score,[7],0.15 (inactive)
same,z-score,[8],0.181 (inactive)
same,z-score,[9],0.149
same,composite z-score,[10],-0.152
same,composite z-score,[11],-0.0688 (inactive)
same,composite z-score,XIP peptide (Xip251-270),0.389
same,z-score,[12],0.306
same,z-score,[13],-4.05 (inactive)
same,z-score,[14],-0.296 (inactive)
same,z-score,[15],-0.528 (inactive)
COC(=O)[C@@]1(Cc2ccc(F)cc2)[C@H]2c3cc(C(=O)N(C)C)n(CCc4ccc(O)c(OC)c4)c3C[C@H]2CN1C(=O)c1ccccc1,z-score,[1],-0.275
same,z-score,[2],0.358 (inactive)
same,z-score,[3],-0.0883 (inactive)
same,composite z-score,[4],0.124 (inactive)
same,z-score,[5],-0.263 (inactive)
same,z-score,[6],0.898 (inactive)
same,z-score,[7],-0.952 (inactive)
same,z-score,[8],-0.574 (inactive)
same,z-score,[9],0.28
same,composite z-score,[10],-0.196
same,composite z-score,[11],-0.327 (inactive)
same,composite z-score,XIP peptide (Xip251-270),-0.277
same,z-score,[12],0.845
same,z-score,[13],-0.562 (inactive)
same,z-score,[14],-0.47 (inactive)
same,z-score,[15],-0.964 (inactive)
CCCCCCc1nc(-c2cc(C)c(OC)c(C)c2)c(C)c2c1[Si](C(C)C)(C(C)C)OC2,z-score,[1],-0.52
same,z-score,[2],-0.214 (inactive)
same,z-score,[3],0.899 (inactive)
same,composite z-score,[4],-2.86 (inactive)
same,z-score,[5],0.374 (inactive)
same,z-score,[6],-0.199 (inactive)
same,z-score,[7],0.326 (inactive)
same,z-score,[8],-0.461 (inactive)
same,z-score,[9],0.736
same,composite z-score,[10],-0.0994
same,composite z-score,[11],-0.31 (inactive)
same,composite z-score,XIP peptide (Xip251-270),-0.306
same,z-score,[12],-2.23
same,z-score,[13],-0.241 (inactive)
same,z-score,[14],0.0933 (inactive)
same,z-score,[15],0.149 (inactive)
COCCOC(=O)N1C(=O)[C@@]2(c3cc(C#Cc4ccc(OC)cc4)ccc31)[C@H](C(=O)Nc1nc3ccccc3s1)[C@H]1C(=O)O[C@H](c3ccccc3)[C@H](c3ccccc3)N1[C@@H]2c1ccc(OCCO)cc1,z-score,[1],-0.635
same,z-score,[2],3.03 (inactive)
same,z-score,[3],-0.63 (inactive)
same,composite z-score,[4],-0.27 (inactive)
same,z-score,[5],2.32 (inactive)
same,z-score,[6],3.64 (inactive)
same,z-score,[7],-0.358 (inactive)
same,z-score,[8],-0.486 (inactive)
same,z-score,[9],-0.56
same,composite z-score,[10],-0.075
same,composite z-score,[11],0.127 (inactive)
same,composite z-score,XIP peptide (Xip251-270),0.623
same,z-score,[12],-1.69
same,z-score,[13],2.34 (inactive)
same,z-score,[14],0.0676 (inactive)
same,z-score,[15],0.0745 (inactive)
COC(=O)[C@@]1(Cc2ccc(OC)cc2)[C@@H]2C(=CC(=O)[C@H]2CC(=O)C(=O)N(C)C)CN1C(=O)c1ccccc1,z-score,[1],-1.2
same,z-score,[2],1.61 (inactive)
same,z-score,[3],-2.16 (inactive)
same,composite z-score,[4],-0.626 (inactive)
same,z-score,[5],2.16 (inactive)
same,z-score,[6],0.625 (inactive)
same,z-score,[7],-0.575 (inactive)
same,z-score,[8],-0.798 (inactive)
same,z-score,[9],-3.26
same,composite z-score,[10],0.22
same,composite z-score,[11],0.0312 (inactive)
same,composite z-score,XIP peptide (Xip251-270),0.739
same,z-score,[12],-1.73
same,z-score,[13],-3.95 (inactive)
same,z-score,[14],-0.246 (inactive)
same,z-score,[15],-0.0503 (inactive)
